Our source for the inhibition values is PubChem BioAssay AID588405 (Sanford-Burnham Center for Chemical Genomics, 2011).

Out of some 360,000 compounds screened, about 6,200 (1.7%) were called active. For the sample, actives were picked, then their nearest neighbours and some compounds at random. A number with no mark means an inactive call.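 Rule for the calls: active = inhibition of at least 50% at 20 µM; inactive = the rest.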

The nature of the assay: Peg3 promoter-driven luciferase inhibitors, primary screen, cell-based, HeLa, luciferase luminescence (AID 588405). The following applies: HeLa PEG-Prom luciferase reporter, overnight, at 20 µM, hits give high values. On the technique in general: A reporter such as luciferase makes a cellular process visible.
In general, inhibition refers to the relative decrease from the control value, in per cent. Consider `CCOc1ccc(-n2c(SCC(=O)NC3CCS(=O)(=O)C3)nnc2-c2cccnc2)cc1` (stereo not drawn), for which the inhibition is -3.16%.

Consider `CCOc1cc(N2CCOCC2)c(OCC)cc1NC(=O)c1ccc(C)s1`, for which the inhibition was -88.6%.

Take `CCOC(=O)C1=C(C)OC(N)=C(C#N)C1c1cncc(-c2ccc(F)cc2)c1` (stereo not drawn): the inhibition is 101% (active).

In the case of `Cc1[nH]c(=O)c(C(=O)/C=C/c2ccccc2)c2c1CCCC2`, the inhibition was 102% (active).

Turning to `COc1ccc2c3c1O[C@H]1C[C@@H](O)C=C[C@@]31CCN(C)C2`, the inhibition was -14.7%.

As to `CC(OC(=O)CNC(=O)c1ccc(Cl)c([N+](=O)[O-])c1)C(=O)NCc1ccco1` (stereo not drawn), the inhibition is 3.12%.

For `COc1ccc(/C=C2\SC(=S)N(CCC(=O)N3CCOCC3)C2=O)cc1OC`, the inhibition is -27.5%.

With `CCNC(=O)C1(C)CCN(Cc2ccc(C(=O)OCC)o2)C1` (stereo not drawn), the inhibition was 2.73%.

As to `Cc1ccc(-n2c(-c3ccc(Cl)cc3)n[nH]c2=S)cc1`, the inhibition was 17.7%.

For the compound `Cc1ccc(-c2nc3ccc(Br)cn3c2Cc2ccccc2C(F)(F)F)cc1`, the inhibition was -138%.

With `CCCCn1c(N)c(N2CCOCC2)c(=O)n(CC(=O)NCCc2ccccc2)c1=O`, the inhibition was 2.61%.

On to `Cc1cccc(NC(=O)Cn2cc(C(=O)c3ccco3)c3ccccc32)c1`, for which the inhibition was 8.59%.

As for `FC(F)(F)c1ccccc1Cc1c(-c2ccccc2)nc2c3ccccc3ccn12`, the inhibition is -34.1%.

Regarding `COc1ccc(CN(Cc2ccc(OC)cc2)C(=O)c2cccs2)cc1`, the inhibition was 0.72%.

Regarding `C#CCCOC(=O)N1C2=NC(C(=O)OC)=C(C(=O)OC)[C@@H]3N(C)c4ccc(OC)cc4[C@]23C[C@H]1C(=O)OC`, the inhibition is -3.24%.

Consider `Cc1cccc(CNC(=O)c2sc(=O)n(Cc3ccccc3C)c2C)c1`, for which the inhibition is 3.15%.

As for `COc1ccc2sc(-c3ccccc3OC)c(-c3ccc(OCCN4CCCC4)cc3)c2c1`, the inhibition is 34.9%.

For the compound `COC(=O)c1ccccc1N=NNc1ccc([N+](=O)[O-])cc1`, the inhibition was -132%.

For `CCCNC(=O)C1(C)CCN1C(=O)C1(c2ccccc2)CC1` (stereo not drawn), the inhibition was 8.72%.

With `CC(=O)c1cccc(-c2cnc3c(NC=O)cc(-c4ccccc4Oc4ccccc4)cn23)c1`, the inhibition was 0.73%.

As for `Cc1cccc(C(=O)OC(C)CN2CCN(C)CC2)c1` (stereo not drawn), the inhibition was -101%.

On to `COc1cc(SC)ccc1C(=O)Nc1nc(C)cs1`, for which the inhibition is 99.9% (active).

In the case of `O=C1N[C@@H](c2ccccc2)COC(=O)[C@H](Cc2ccc(F)cc2)C/C=C\C[C@@H]1CC(=O)N(CCO)Cc1ccccc1`, the inhibition was 24.9%.

Take `CN(C)c1ccc(Nc2c3c4c(cccc4n(C)c2=O)C(=O)c2ccccc2-3)cc1`: the inhibition is 54.9% (active).

On to `COc1ccc2c(c1OC)C(=O)OC2Nc1nc(-c2ccccc2)cs1` (stereo not drawn), for which the inhibition was 104% (active).

In the case of `CS(=O)(=O)N1CCCCC1c1cc(C(=O)NCc2ccccc2)no1` (stereo not drawn), the inhibition was -14.8%.

With `CC(C)C1CC2=C(C(=O)OC(C)(C)O2)C(c2ccc(F)cc2)O1` (stereo not drawn), the inhibition is 4.49%.

With `O=C(NCCO)c1cccc(-c2cccc3nccn23)c1`, the inhibition was -16.2%.

Take `CSc1ccc(CNC(=O)C2(C)CCCN2C)cc1` (stereo not drawn): the inhibition was 7.21%.

`O=C(Nc1cccc(-c2cscn2)c1)C1CCN(Cc2ccsc2)CC1`: the inhibition was 5.06%.

For `CCN(CC)CCN(C(=O)c1cc(Cl)sc1Cl)c1nc2cc3c(cc2s1)OCO3`, the inhibition is -57.9%.

For the compound `CSc1n[nH]c(=S)n1N`, the inhibition is 12.2%.

`Cc1coc(C)c1C(=O)CC1(O)C(=O)N(C)c2ccc(Cl)cc21` (stereo not drawn): the inhibition is 7.27%.

Regarding `Cc1ccc(N(Cc2cc3ccccc3[nH]c2=O)C(=O)c2cccs2)cc1`, the inhibition was 11.2%.

`COc1cccc(-c2cnc(C(O)c3ccccc3OC)[nH]2)c1` (stereo not drawn): the inhibition is -9.16%.

Regarding `COc1ccccc1NC(=O)CCC(=O)N1CC(C)Oc2ccc(C)cc21` (stereo not drawn), the inhibition was 14.5%.

Regarding `CCCN(CC(=O)NC(=O)NC1CCCCC1)CC(=O)Nc1cc(Cl)ccc1Cl`, the inhibition is 32.9%.

Consider `CC(C)Cc1ccc(-c2cc3nc(NCc4cccc(Cl)c4)ccn3n2)cc1`, for which the inhibition was -178%.

On to `O=C(CCl)Nc1ccc(Sc2ccc(NC(=O)CCl)cc2)cc1`, for which the inhibition is 99.8% (active).

As for `NC(=O)c1nsc(C(=O)N(CC(=O)NCc2ccc(F)cc2)Cc2ccco2)c1N`, the inhibition was 17.3%.

In the case of `O=C(c1ccc(F)cc1)n1c(=S)nc2ccccn21`, the inhibition was -101%.

Turning to `CCN1CCCC1CNC(=O)c1ccc2c(c1)NC(=O)/C(=C\c1ccccc1F)S2` (stereo not drawn), the inhibition was 56.9% (active).

With `Cc1cc(C)c2nc3nc(C)cc(C)c3c(N)c2c1`, the inhibition was 59.9% (active).

Take `O=C(NCCN1CCOCC1)c1ccc2c(c1)N(Cc1cccc(Cl)c1)C(=O)c1ccccc1S2(=O)=O`: the inhibition was 23.8%.

As to `CN(C)C(=O)c1cccc(-c2cnc3sc(NCc4ccc5c(c4)OCO5)nn23)c1`, the inhibition was 50.3% (active).

Turning to `CN(c1ccc2nc3ccccc3c(=O)n2n1)C1CCCCC1`, the inhibition is 81.5% (active).

Take `Cc1ccc(-c2ccc(=O)n(CC(=O)NCCCN3CCCCC3)n2)cc1`: the inhibition was 5%.

For the compound `Cc1cccc(C)c1Cn1c(C)c(C(=O)NCc2cccc(Cl)c2)sc1=O`, the inhibition is 0.34%.

On to `CC[C@]12c3[nH]c4ccc(OC)cc4c3CCN1C(=O)C(CC(=O)NCc1ccco1)C[C@@H]2C(=O)N1CCN(C(=O)C2CC2)CC1` (stereo partly drawn), for which the inhibition was -6.85%.

With `COc1cccc(NC(=O)C2(C)CCN2Cc2ccccc2Cl)c1` (stereo not drawn), the inhibition was 12.9%.

Consider `CNC[C@H](CC1CCCCC1)NC[C@H](NCCC1CCCC1)[C@H](C)O`, for which the inhibition was 73.8% (active).

As for `COc1cccc2c1C(=O)c1c(O)c3c(c(O)c1C2=O)CC(O)(C(C)=NNC(=O)c1ccc(Cl)c(Cl)c1)CC3OC1CC(N)C(O)C(C)O1` (stereo not drawn), the inhibition is 98.3% (active).

Consider `CCCNC(=O)c1cc(C2CCCN(C(=O)c3ccc4c(c3)CCO4)C2)on1` (stereo not drawn), for which the inhibition was 11%.
